# The supplement of paper PMC8728848
# About 410 targets per protein were measured; listed, in parts, are those with the strongest signals and a random draw of the rest.
# B1: rAAL-2 (Agrocybe aegerita) (protein)
# chain: MTSNVITQDLPIPVASRGFADIVGFGLDGVVIGRNAVNLQPFLAVKNFAQNAGGWLTTKHVRLIADTTGTGKGDIVGFGNAGVYVSVNNGKNTFADPPKMVIANFGYDAGGWRVEKHLRYLADIRKIGRADIIGFGEKGVLVSRNNGGLNFGPATLVLKDFGYDAGGWRLDRHLRFLADVTGNGHLDIVGFGDKHVFISRNNGDGTFAPAKSVIDNFCIDAGGWKIGDHPRFVADLTGDGTADIIGCGKAGCWVALNNGGGVFGQVKLVINDFGTDKGWQAAKHPRFIADLTGNGRGDVVGFGNAGVYVALNNGDGTFQSAKLVLKDFGVQQGWTVSKHRRFVVDLTGDGCADIIGFGEKETLVSYNDGKGNFGPVKALTNDFSFSGGKWAPETTVCWMANLDSSRH
# What was measured:
# Experiment in all cases: glycan array binding signal (z-score within array); higher = stronger binding
# Conditions in all cases: glycan notation: IUPAC condensed, linker removed
# [1] = target: Fuc(a1-2)Gal(b1-4)GlcNAc(b1-3)Gal(b1-4)GlcNAc(b1-2)Man(a1-3)[Fuc(a1-2)Gal(b1-4)GlcNAc(b1-3)Gal(b1-4)GlcNAc(b1-2)Man(a1-6)]Man(b1-4)GlcNAc(b1-4)GlcNAc
# Outline: (§1)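 The Consortium for Functional Glycomics database supplied 3228 glycan arrays, of which those lacking an available protein sequence were dropped. The binding signal, a within-array Z-score, was averaged across arrays of the same protein sequence and across linkers. Negative scores can be read as non-binding.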
# Fuc(a1-2)[Gal(a1-3)]Gal = target: Fuc(a1-2)[Gal(a1-3)]Gal
# Outline: as §1
# [2] = target: Fuc(a1-2)[Gal(a1-3)]Gal(b1-3)GalNAc(b1-3)Gal(a1-4)Gal(b1-4)Glc
# Outline: as §1
# [3] = target: Fuc(a1-2)[GalNAc(a1-3)]Gal
# Outline: as §1
# [4] = target: Gal(a1-3)Gal(b1-3)GlcNAc(b1-3)GalNAc
# Outline: as §1
# [5] = target: Gal(a1-3)Gal(b1-4)GlcNAc(b1-3)GalNAc
# Outline: as §1
# [6] = target: Gal(a1-4)Gal(b1-4)GlcNAc(b1-2)Man(a1-3)[Gal(a1-4)Gal(b1-4)GlcNAc(b1-2)Man(a1-6)]Man(b1-4)GlcNAc(b1-4)GlcNAc
# Outline: as §1
# [7] = target: Gal(b1-3)GlcNAc(b1-3)Gal(b1-4)GlcNAc(b1-6)[Gal(b1-3)GlcNAc(b1-3)]Gal(b1-4)Glc
# Outline: as §1
# [8] = target: Gal(b1-3)[Fuc(a1-4)]GlcNAc(b1-6)GalNAc
# Outline: as §1
# Gal(b1-4)GlcNAc(b1-2)Man = target: Gal(b1-4)GlcNAc(b1-2)Man
# Outline: as §1
# [9] = target: Gal(b1-4)GlcNAc(b1-2)Man(a1-3)[Gal(b1-4)GlcNAc(b1-2)Man(a1-6)][Gal(b1-4)GlcNAc(b1-4)]Man(b1-4)GlcNAc(b1-4)[Fuc(a1-6)]GlcNAc
# Outline: as §1
# [10] = target: Gal(b1-4)GlcNAc(b1-2)Man(a1-3)[Gal(b1-4)GlcNAc(b1-2)Man(a1-6)][GlcNAc(b1-4)]Man(b1-4)GlcNAc(b1-4)[Fuc(a1-6)]GlcNAc
# Outline: as §1
# [11] = target: Gal(b1-4)GlcNAc(b1-2)Man(a1-3)[Gal(b1-4)GlcNAc(b1-2)][GlcNAc(b1-4)]Man(b1-4)GlcNAc(b1-4)GlcNAc
# Outline: as §1
# [12] = target: Gal(b1-4)GlcNAc(b1-3)Gal(b1-4)Glc
# Outline: as §1
# [13] = target: Gal(b1-4)GlcNAc(b1-3)Gal(b1-4)GlcNAc(b1-3)Gal(b1-4)GlcNAc
# Outline: as §1
# [14] = target: Gal(b1-4)GlcNAc(b1-3)Gal(b1-4)GlcNAc(b1-3)Gal(b1-4)GlcNAc(b1-3)Gal(b1-4)GlcNAc(b1-3)Gal(b1-4)GlcNAc(b1-2)Man(a1-3)[Gal(b1-4)GlcNAc(b1-3)Gal(b1-4)GlcNAc(b1-3)Gal(b1-4)GlcNAc(b1-3)Gal(b1-4)GlcNAc(b1-3)Gal(b1-4)GlcNAc(b1-2)Man(a1-6)]Man(b1-4)GlcNAc(b1-4)GlcNAc
# Outline: as §1
# [15] = target: Gal(b1-4)GlcNAc(b1-3)Gal(b1-4)GlcNAc(b1-3)Gal(b1-4)GlcNAc(b1-3)Gal(b1-4)GlcNAc(b1-3)Gal(b1-4)GlcNAc(b1-2)[Gal(b1-4)GlcNAc(b1-3)Gal(b1-4)GlcNAc(b1-3)Gal(b1-4)GlcNAc(b1-3)Gal(b1-4)GlcNAc(b1-3)Gal(b1-4)GlcNAc(b1-6)]Man(a1-6)[Gal(b1-4)GlcNAc(b1-3)Gal(b1-4)GlcNAc(b1-3)Gal(b1-4)GlcNAc(b1-3)Gal(b1-4)GlcNAc(b1-3)Gal(b1-4)GlcNAc(b1-2)Man(a1-3)]Man(b1-4)GlcNAc(b1-4)[Fuc(a1-6)]GlcNAc
# Outline: as §1
# [16] = target: Gal(b1-4)GlcNAc(b1-3)Gal(b1-4)GlcNAc(b1-3)[Gal(b1-4)GlcNAc(b1-3)Gal(b1-4)GlcNAc(b1-6)]GalNAc
# Outline: as §1
# Gal3S(b1-4)GlcNAc6S = target: Gal3S(b1-4)GlcNAc6S
# Outline: as §1
# GalNAc(b1-4)GlcNAc6S = target: GalNAc(b1-4)GlcNAc6S
# Outline: as §1
# [17] = target: GlcNAc(a1-3)Gal(b1-4)GlcNAc
# Outline: as §1
# [18] = target: GlcNAc(a1-4)Gal(b1-3)GlcNAc
# Outline: as §1
# [19] = target: GlcNAc(a1-4)Gal(b1-4)GlcNAc(b1-3)Gal(b1-4)Glc
# Outline: as §1
binder,measurement,setting,value
B1,glycan array binding signal (z-score),[1],-0.083
same,glycan array binding signal (z-score),Fuc(a1-2)[Gal(a1-3)]Gal,-0.221
same,glycan array binding signal (z-score),[2],0.126
same,glycan array binding signal (z-score),[3],-0.342
same,glycan array binding signal (z-score),[4],-0.274
same,glycan array binding signal (z-score),[5],-0.36
same,glycan array binding signal (z-score),[6],0.062
same,glycan array binding signal (z-score),[7],-0.234
same,glycan array binding signal (z-score),[8],-0.064
same,glycan array binding signal (z-score),Gal(b1-4)GlcNAc(b1-2)Man,-0.16
same,glycan array binding signal (z-score),[9],-0.282
same,glycan array binding signal (z-score),[10],-0.482
same,glycan array binding signal (z-score),[11],-0.266
same,glycan array binding signal (z-score),[12],-0.317
same,glycan array binding signal (z-score),[13],-0.113
same,glycan array binding signal (z-score),[14],-0.319
same,glycan array binding signal (z-score),[15],0.032
same,glycan array binding signal (z-score),[16],0.004
same,glycan array binding signal (z-score),Gal3S(b1-4)GlcNAc6S,-0.11
same,glycan array binding signal (z-score),GalNAc(b1-4)GlcNAc6S,-0.107
same,glycan array binding signal (z-score),[17],4.67
same,glycan array binding signal (z-score),[18],3.84
same,glycan array binding signal (z-score),[19],4.64
